Records with an inconclusive call do not appear. Active and inactive are the calls of the source. Calls follow the shape of the dose curve; as a rule, active = well fitted curve in the direction sought with a large enough effect; inconclusive = small, poorly fitted or top-dose-only effect, or another doubt; inactive = no such curve, though single readings can be large; an effect the other way counts as inactive or inconclusive.
Key:
HaCat [1] = assay: Cytotoxic Profiling of Annotated Libraries Using Quantitative High-Throughput Screening (AID 1296008); conditions: Five cell lines viability, CellTiter-Glo ATP luminescence, 48-72 h; max response: stronger effect = lower value; also: nearly all actives have a fitted effect of over 60% in size; also: potency is read from the fitted curve at half-maximal effect; as to max response: % is scaled to controls: 0 for no effect and ±100 for the full control effect
Procedure, shortened: (§1)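 Cells exposed to compounds for 48 or 72 hr at 37 degrees Celsius. Viability read as ATP-coupled luminescence with CellTiter-Glo after 10 min at room temperature.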

KB-3-1 = assay: as above; conditions: Five cell lines viability, CellTiter-Glo ATP luminescence, 48-72 h; max response: stronger effect = lower value
Procedure, shortened: as §1

NIH3T3 = assay: as above; conditions: Five cell lines viability, CellTiter-Glo ATP luminescence, 48-72 h; max response: stronger effect = lower value
Procedure, shortened: as §1

HACAT [2] = assay: qHTS assay to identify novel small-molecules to repurpose for Merkel cell carcinoma treatment (AID 1296009); conditions: MCC and control cell lines, CellTiter-Glo viability, 72 h; series mostly up to 44.8 µM; also: nearly all actives have a fitted effect of over 60% in size
Procedure, shortened: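 CellTiter-Glo luminescence after 72 hr compound exposure at 37 degree celsius gave cell viability. Libraries NPC and MIPE were run as 8- and 11-point dose responses; RLUs normalized to DMSO (negative) and no-cell (cytotoxicity) controls.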

C33A = assay: Primary qHTS to identify gynecologic anti-cancer compounds using libraries of approved drugs and bioactive compounds (AID 1345084); conditions: Gynecologic cancer cell panel viability, ATPlite luminescence, 48 h; series mostly up to 57.5 µM; also: nearly all actives have a fitted effect of over 55% in size; also: potency is read from the fitted curve at half-maximal effect; as to activity change, negative = cytotoxicity: % is scaled to controls: 0 for no effect and ±100 for the full control effect
Procedure, shortened: (§2)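 Five-concentration response, 48 h; readout is ATP-driven luciferase luminescence.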

CASKI = assay: as above; conditions: Gynecologic cancer cell panel viability, ATPlite luminescence, 48 h; series mostly up to 57.5 µM
Procedure, shortened: as §2

Es-2 = assay: as above; conditions: Gynecologic cancer cell panel viability, ATPlite luminescence, 48 h; series mostly up to 57.5 µM
Procedure, shortened: as §2

HeLa = assay: as above; conditions: Gynecologic cancer cell panel viability, ATPlite luminescence, 48 h; series mostly up to 57.5 µM
Procedure, shortened: as §2

Hek293T = assay: as above; conditions: Gynecologic cancer cell panel viability, ATPlite luminescence, 48 h, control line for the selectivity index; series mostly up to 57.5 µM
Procedure, shortened: as §2

JEG-3 = assay: as above; conditions: Gynecologic cancer cell panel viability, ATPlite luminescence, 48 h; series mostly up to 57.5 µM
Procedure, shortened: as §2

OV90 = assay: as above; conditions: Gynecologic cancer cell panel viability, ATPlite luminescence, 48 h; series mostly up to 57.5 µM
Procedure, shortened: as §2

CAOV3 = assay: as above; conditions: Gynecologic cancer cell panel viability, ATPlite luminescence, 48 h; series mostly up to 57.5 µM
Procedure, shortened: as §2

C/C=C/C1=CC2=C(CO1)C(=O)C(C)(O)C(OC(=O)c1c(C)cc(OC)cc1O)C2 (configuration not stated)
inactive: outcome (HaCat [1]) | max response (KB-3-1) 3.88% | max response (NIH3T3) -6.89% | Potency (HACAT [2]) | Potency (C33A) | Potency (CASKI) | Potency (Es-2) | Potency (HeLa) | Potency (Hek293T) | Potency (JEG-3) | Potency (OV90)

COc1ncc2cc(C(=O)Nc3cc(C(=O)NCc4cccc(Cl)c4)ccc3Cl)c(=O)[nH]c2n1
inactive: outcome (HaCat [1]) | max response (NIH3T3) -0.237% | Potency (HACAT [2]) | Potency (C33A) | Potency (CAOV3) | Potency (CASKI) | Potency (Es-2) | Potency (Hek293T) | Potency (JEG-3) | Potency (OV90)
active: Potency (KB-3-1) 4.11 µM

C=C(C(=O)O)[C@H]1C[C@]2(C)[C@@H](O)CC[C@]23O[C@H]1C[C@@H]3C
inactive: outcome (HaCat [1]) | outcome (KB-3-1) | max response (NIH3T3) -13.7% | Potency (HACAT [2]) | Potency (C33A) | Potency (CASKI) | Potency (Es-2) | Potency (HeLa) | Potency (Hek293T) | Potency (JEG-3) | Potency (OV90)

CC(C)=CCC/C(C)=C/CC/C(C)=C/COC1OC(COC2OCC(OC3OCC(O)C(O)C3O)C(O)C2O)C(O)C(OC2OC(C)C(OC3OC(C)C(OC4OCC(OC5OC(C)C(O)C(O)C5O)C(O)C4O)C(O)C3O)C(O)C2O)C1O (configuration not stated)
inactive: outcome (HaCat [1]) | max response (KB-3-1) 6.01% | max response (NIH3T3) -0.843% | outcome (HACAT [2]) inactive [at 9.27 µM] | activity change, negative = cytotoxicity (C33A) 4.68% [at 6.55 µM] | activity change, negative = cytotoxicity (CASKI) -7.12% [at 6.55 µM] | activity change, negative = cytotoxicity (Es-2) -6.21% [at 6.55 µM] | activity change, negative = cytotoxicity (HeLa) -2.03% [at 6.55 µM] | activity change, negative = cytotoxicity (Hek293T) -3.08% [at 6.55 µM] | activity change, negative = cytotoxicity (JEG-3) -0.54% [at 6.55 µM] | activity change, negative = cytotoxicity (OV90) -9.19% [at 6.55 µM]

C=CC1C(OC2OC(CO)C(O)C(O)C2O)OC=C(C(=O)OC)C1CC(=O)OCC1C(C)C(O)CC1C(CO)COC(=O)CC1C(C(=O)O)=COC(OC2OC(CO)C(O)C(O)C2O)/C1=C\C (configuration not stated)
inactive: outcome (HaCat [1]) | outcome (KB-3-1) | max response (NIH3T3) -19.3% | outcome (HACAT [2]) inactive [at 9.27 µM] | activity change, negative = cytotoxicity (C33A) 0.0118% [at 11.6 µM] | activity change, negative = cytotoxicity (CASKI) 1.02% [at 11.6 µM] | activity change, negative = cytotoxicity (Es-2) -2.47% [at 11.6 µM] | activity change, negative = cytotoxicity (HeLa) 2.07% [at 11.6 µM] | activity change, negative = cytotoxicity (Hek293T) 1.07% [at 11.6 µM] | activity change, negative = cytotoxicity (JEG-3) 0.819% [at 11.6 µM] | activity change, negative = cytotoxicity (OV90) 16.4% [at 11.6 µM]

COc1cc(/C=C/C=O)cc(OC)c1O[C@@H]1O[C@H](CO)[C@@H](O)[C@H](O)[C@H]1O
inactive: outcome (HaCat [1]) | outcome (KB-3-1) | max response (NIH3T3) -71.2% | Potency (HACAT [2]) | Potency (C33A) | Potency (CASKI) | Potency (Es-2) | Potency (HeLa) | Potency (Hek293T) | Potency (JEG-3) | Potency (OV90)

CC1(C)CCCC2(C)C1CC(=O)C13CC(CCC12)C(O)(CO)C3 (configuration not stated)
inactive: outcome (HaCat [1]) | max response (KB-3-1) 8.26% | max response (NIH3T3) 2.51% | Potency (HACAT [2]) | Potency (C33A) | Potency (CASKI) | Potency (HeLa) | Potency (Hek293T) | Potency (JEG-3) | Potency (OV90)
active: Potency (Es-2) 4.47 µM

COc1cc2c(c(OC)c1CC=C(C)C)C[C@H](c1ccc(O)cc1O)CO2
inactive: outcome (HaCat [1]) | outcome (KB-3-1) | max response (NIH3T3) 0.487% | Potency (HACAT [2]) | Potency (C33A) | Potency (CASKI) | Potency (Es-2) | Potency (HeLa) | Potency (Hek293T) | Potency (JEG-3) | Potency (OV90)

CC1(C)CC[C@]2(C(=O)O[C@@H]3O[C@H](CO)[C@@H](O)[C@H](O)[C@H]3O)CC[C@]3(C)C(=CCC4[C@@]5(C)CC[C@H](O[C@@H]6O[C@H](C(=O)O)[C@@H](O)[C@H](O)[C@H]6O)C(C)(C)C5CC[C@]43C)C2C1 (some centres not stated)
inactive: outcome (HaCat [1]) | max response (KB-3-1) 6.58% | max response (NIH3T3) -3.14% | outcome (HACAT [2]) inactive [at 9.27 µM] | activity change, negative = cytotoxicity (C33A) 3.23% [at 11.6 µM] | activity change, negative = cytotoxicity (CASKI) -0.46% [at 11.6 µM] | activity change, negative = cytotoxicity (Es-2) 6.53% [at 11.6 µM] | activity change, negative = cytotoxicity (HeLa) 7.58% [at 11.6 µM] | activity change, negative = cytotoxicity (Hek293T) 5.45% [at 11.6 µM] | activity change, negative = cytotoxicity (JEG-3) 7.56% [at 11.6 µM] | activity change, negative = cytotoxicity (OV90) -4.22% [at 11.6 µM]

Cc1ccc(S(=O)(=O)n2ccc(-c3c(-c4ccc(Cl)cc4)noc3C)n2)cc1
inactive: outcome (HaCat [1]) | max response (KB-3-1) -24.7% | max response (NIH3T3) -14.9% | Potency (HACAT [2]) | Potency (CAOV3) | Potency (CASKI) | Potency (Es-2) | Potency (HeLa) | Potency (Hek293T) | Potency (OV90)
active: Potency (C33A) 8.91 µM

C=CC(C)(C)c1[nH]c2cc3c(cc2c1CC1NC(=O)C2=CCCN2C1=O)C=CC(C)(C)O3 (configuration not stated)
inactive: outcome (HaCat [1]) | outcome (KB-3-1) | max response (NIH3T3) -5.01% | Potency (HACAT [2]) | Potency (C33A) | Potency (CAOV3) | Potency (CASKI) | Potency (HeLa) | Potency (Hek293T) | Potency (JEG-3) | Potency (OV90)

CN1C2CCC1CC(OC(=O)[C@H](CO)c1ccccc1)C2 (some centres not stated)
inactive: outcome (HaCat [1]) | max response (KB-3-1) -9.98% | max response (NIH3T3) -25.3% | Potency (HACAT [2]) | Potency (C33A) | Potency (CAOV3) | Potency (CASKI) | Potency (Hek293T) | Potency (JEG-3)

Cc1cc(NC(=O)Nc2ccc(F)c(F)c2)n(-c2ccccc2)n1
inactive: outcome (HaCat [1]) | max response (KB-3-1) 4.72% | max response (NIH3T3) -11% | Potency (HACAT [2]) | Potency (C33A) | Potency (CASKI) | Potency (Es-2) | Potency (HeLa) | Potency (Hek293T) | Potency (JEG-3) | Potency (OV90)

C=C1C(OC2OCC(O)C(O)C2O)CC2C(C)(C)C(O)CCC2(C)C1CC/C(C)=C\CO (configuration not stated)
inactive: outcome (HaCat [1]) | max response (KB-3-1) 3.38% | max response (NIH3T3) 1.42% | Potency (HACAT [2]) | Potency (C33A) | Potency (CASKI) | Potency (Es-2) | Potency (HeLa) | Potency (Hek293T) | Potency (JEG-3) | Potency (OV90)

— PubChem BioAssay (NCATS)
